Molecules are shown by their SMILES. Hit rate of the full screen: of about 300,000 compounds, about 2,300 (0.77%) were called active. This is one part of a sample in which actives are shown more often than they occur. Unmarked numbers belong to inactive results.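 The calls were made as follows: active = more than half of replicate wells show activity change below -50%, luminescence cut by over half; inconclusive = some wells, but at most half, below -50%; inactive = no replicate well below -50%.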

The nature of this assay: HSF1 inhibitors in luciferase reporter cells, primary screen, cell-based, NIH3T3, luminescence (AID 2098).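 Also: luciferase reports HSF-1 transcriptional activity via heat shock element; 0% = median of DMSO wells and -100% = zero luminescence signal.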 The following applies: NIH3T3-HGL HSE-luciferase, MG132-induced, luminescence 8 h; active compounds read low; screened at 7.5 µM (by protocol).
`COC(=O)c1c(-c2ccsc2)oc2ccc(-c3cc(OC)c(OC)c(OC)c3)cc12`: the activity change, negative = inhibition is 0.511%.
With `Clc1ccc(Nc2ccc3ccccc3n2)cc1` the figure was 6.43%; with `CC[C@H]1CN2CCc3cc(OC)c(OC)cc3[C@@H]2C[C@@H]1C[C@H]1NCCc2cc(OC)c(OC)cc21`, -74.7% (active).
The figure for `COc1ccc(/C=C2/S/C(=N/N=C3\CC4CCC3(C)C4(C)C)NC2=O)cc1` (configuration not stated) is -80.6% (active); for `O=C(CSc1ncccn1)NC(=O)NCc1ccccc1` it is 2.98%; for `CCn1cc(CN2CCC(C(=O)Nc3cccc(-c4cccc(Cl)c4)c3)CC2)cn1` it is 13.5%.
The figure for `CCN(Cc1ccccc1)C(=O)Cc1ccc(OC)c(S(=O)(=O)N2CCOCC2)c1` is -13.3%.
With `NC(=O)C1=C[C@H](c2csc3ccccc23)C[C@H](OCc2ccc(CO)cc2)O1`, the activity change, negative = inhibition was 5.45%.
With `C=CCSc1nnc2c(n1)-c1cccc3cccc-2c13` the figure was 3.46%; with `COc1ccccc1C(=O)NCCC(=O)NC(C)CCc1ccccc1` (configuration not stated), 1.3%.
The figure for `CCCCn1c(N)c(N(CC(C)C)C(=O)c2cccc(S(=O)(=O)N3CC(C)OC(C)C3)c2)c(=O)[nH]c1=O` (configuration not stated) is -2.84%; for `O=C(CS(=O)(=O)Cc1ccccc1)NCC1CCCO1` (configuration not stated) it is -53.1% (active).
With `COc1ccc([C@@H]2[C@@H]3C(=O)N(C(C)(C)C)C(=O)[C@@H]3[C@]3(Cc4ccccc4)C(=O)N(c4cccc(Br)c4)C(=O)N23)cc1` the figure was -4.65%.
As to `CC(C)n1cnc2c(Nc3cccc(Cl)c3)nc(N(CCO)CCCO)nc21`, the activity change, negative = inhibition is -11.1%.
`O=C(NCCS(=O)(=O)NCc1ccc(F)cc1)c1ccccc1`: the activity change, negative = inhibition was 0.252%.
With `COc1ccccc1C(=O)NCCC(=O)NCC(c1ccco1)N1CCCCC1` (configuration not stated) the figure was -1.06%; with `CN1C/C(=C/c2cccs2)C(=O)/C(=C\c2cccs2)C1`, 19.3%; with `O=C(O)CCn1c(Cc2ccccc2)nc2ccccc21`, 0.662%.
The figure for `COc1cccc(N2CC(NS(=O)(=O)c3ccc(Cl)cc3)CC2=O)c1` (configuration not stated) is 8.69%; for `COc1cccc(OCC(=O)NNC(=O)c2cnccn2)c1` it is -5.69%.
With `O=C(Nc1ccccc1)Nc1ccc(C(F)(F)F)cn1` the figure was -1.47%.
With `O=C(N/N=C/c1ccc([N+](=O)[O-])o1)c1cccc(S(=O)(=O)N2CCOCC2)c1`, the activity change, negative = inhibition is 6.48%.
The figure for `CC(=O)c1sc(N)nc1C` is 1.87%; for `O=C(COc1ccccc1F)Nc1nc(-c2ccccn2)cs1` it is -13.1%.
With `CCOC(=O)c1ccc(NC(=S)N2CCCC2)cc1` the figure was 19%; with `COc1ccccc1NC(=O)C(C)OC(=O)c1ccc(-n2cnnn2)cc1` (configuration not stated), -4.36%; with `CC1CCN(c2c(NCc3ccc(C(=O)NCc4ccccc4)cc3)c(=O)c2=O)CC1`, -69.2% (active).
The figure for `COc1cccc(CNc2nc(C(F)(F)F)nc3ccccc23)c1` is 0.989%; for `CCOC(=O)N1CCN(C(c2cccnc2)c2ccc3cccnc3c2O)CC1` (configuration not stated) it is 26.3%.
As to `O=C(O)/C=C\C(=O)Nc1ccc(OCc2ccccc2)cc1`, the activity change, negative = inhibition was -65.7% (active).
The figure for `COCCN1C=C2C(=O)C(C)(OC(=O)C3CCCC3)C(=O)C=C2C=C1c1ccsc1` (configuration not stated) is 0.381%; for `COc1cc2c(cc1OC)C(Cc1cc(OC)c(OC)cc1[N+](=O)[O-])=NCC2` it is -5.53%.
Regarding `COc1ccc(S(=O)(=O)N2CCCC2CNC(=O)C(=O)NC2CC2)cc1` (configuration not stated), the activity change, negative = inhibition is -3.82%.
The figure for `CCOc1ccc(NS(=O)(=O)c2ccc(C(=O)NCC(c3ccccc3OC)N3CCCC3)cc2)cc1` (configuration not stated) is -3.53%.
With `CC1(OC(=O)CCc2ccccc2)C(=O)C=C2C=C(c3ccc(C#N)cc3)N(CCc3ccccn3)C=C2C1=O` (configuration not stated) the figure was -80.1% (active); with `Cc1ccc(CNS(=O)(=O)CCNC(=O)c2ccccc2)cc1`, -2.85%.
Regarding `O=C1CC2(CCCC2)Oc2ccc(Cl)cc21`, the activity change, negative = inhibition is -9.81%.
The figure for `O=C(O)c1ccc2c(c1)C(=O)N(NC(=O)c1ccc(O)cc1)C2=O` is 0.898%.
The figure for `COc1ccc(Oc2c(Cl)cnn(-c3ccccc3)c2=O)cc1` is -5.38%; for `O=C(COC(=O)c1cccc(Cl)c1)Nc1ccc2[nH]c(=O)[nH]c2c1` it is -4.05%; for `COc1ccc(C2=NN(c3nc4ccccc4s3)C(=O)C2)cc1` it is 1.26%.
With `CCOc1ccccc1NS(=O)(=O)c1c[nH]c(C(=O)OC)c1` the figure was -51.6% (active).
With `CCOC(=O)c1cccnc1NC(=O)c1ccncc1`, the activity change, negative = inhibition was -52.6% (active).
As for `Cc1nccn1CC(=O)N/N=C/c1ccc(O)c(O)c1`, the activity change, negative = inhibition is 2.17%.
`O=S(=O)(Nc1ccc(O)c2ccccc12)c1ccc(OC(F)(F)F)cc1`: the activity change, negative = inhibition was -59.7% (active).
As for `CCc1ccccc1NC(=O)CSc1nnc(-c2ccncc2)o1`, the activity change, negative = inhibition was -75.8% (active).
Turning to `O=[N+]([O-])c1cccc(S(=O)(=O)NCc2ccccn2)c1`, the activity change, negative = inhibition was -1.49%.
The figure for `O=C(c1ccc(F)c(S(=O)(=O)N2CCOCC2)c1)N(CCc1ccccc1)Cc1ccccc1` is 5.02%.
With `Cc1cccc(C(=O)NC(=S)N2CCN(c3ccc([N+](=O)[O-])cc3)CC2)c1` the figure was -62.5% (active).
`O=C(NCc1ccccc1Cl)C1CCN(c2ncnc3c2nc2n3CCCCC2)CC1`: the activity change, negative = inhibition is -6.69%.
The figure for `Cc1ccn2c(=O)nc(SCC(=O)NCc3ccc(F)cc3)nc2c1` is 4.59%; for `O=[N+]([O-])c1cccc(C=NN=Cc2ccccc2O)c1` it is -25.2%; for `Cc1ccc2nc(SCC(=O)Nc3cccc4ccccc34)nc(=O)n2c1` it is 4.93%.
The figure for `Cc1cc(C)c2oc(C(=O)Nc3ccc(S(=O)(=O)Nc4nccc(C)n4)cc3)cc(=O)c2c1` is -70.7% (active); for `CCC(C)N(C(=O)CSc1ncnc2c1cnn2-c1ccccc1)C1CCS(=O)(=O)C1` (configuration not stated) it is 0.752%; for `COc1ccc2c(c1)CCNC2Cc1ccc(OC)c(O)c1` (configuration not stated) it is 0.52%.
Consider `O=C(CCCO)N/N=C/c1cc(Br)ccc1O`, for which the activity change, negative = inhibition was -13.7%.

Source of the values: PubChem BioAssay AID2098 (Broad Institute, 2009).
